Laboratory results: the supplement of paper PMC6555819

What was measured:
Assay in all cases: PBM binding z-score (relative to random genomic background probes); higher = stronger binding; sequences stand for … in GC…GCGATTGACAGCGTAGAATGAAGG
[1] = tested on: FXR:RXRa (NR concentration 270 nM, RXRa partner concentration 90 nM)
Method in brief: (§1)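 Antibodies against each partner of ligand-free nuclear receptor dimers (one per run) detected binding on custom Agilent 4×180K protein-binding microarrays after 1 h incubation. The double-stranded probes had 34-nt variable regions carrying direct-repeat seeds, single-nucleotide variants, half-site ablations and random human genomic background sequences. Binding z-scores, from regression-normalized fluorescence, use the random background probes as reference.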

[2] = tested on: LXRa:RXRa (NR concentration 270 nM, RXRa partner concentration 90 nM)
Method in brief: as §1

[3] = tested on: LXRa homodimer (NR concentration 270 nM)
Method in brief: as §1

[4] = tested on: LXRb:RXRa (NR concentration 270 nM, RXRa partner concentration 90 nM)
Method in brief: as §1

[5] = tested on: LXRb homodimer (NR concentration 270 nM)
Method in brief: as §1

[6] = tested on: PPARa:RXRa (NR concentration 270 nM, RXRa partner concentration 90 nM)
Method in brief: as §1

[7] = tested on: PPARg:RXRa (NR concentration 180 nM, RXRa partner concentration 90 nM)
Method in brief: as §1

[8] = tested on: PPARg:RXRa 270nM:90nM, anti-RXR (NR concentration 270 nM, RXRa partner concentration 90 nM)
Method in brief: as §1

[9] = tested on: PPARg:RXRa 30nM:10nM, anti-RXR (NR concentration 30 nM, RXRa partner concentration 10 nM)
Method in brief: as §1

[10] = tested on: PPARg:RXRa 90nM:30nM, anti-RXR (NR concentration 90 nM, RXRa partner concentration 30 nM)
Method in brief: as §1

[11] = tested on: PPARg:RXRa DBDmut IVT, anti-RXR (DBD mutation: RXRa K156A/R161A, NR concentration 270 nM, RXRa partner concentration 90 nM)
Method in brief: as §1

[12] = tested on: PPARg:RXRa IVT, anti-PPARg (NR concentration 270 nM, RXRa partner concentration 90 nM)
Method in brief: as §1

[13] = tested on: PPARg DBDmut:RXRa IVT, anti-PPARg (DBD mutation: PPARg1 K132A/R137A, NR concentration 270 nM, RXRa partner concentration 90 nM)
Method in brief: as §1

[14] = tested on: PPARg DBDmut IVT, anti-PPARg (DBD mutation: PPARg1 K132A/R137A, NR concentration 270 nM)
Method in brief: as §1

[15] = tested on: PPARg homodimer (NR concentration 180 nM)
Method in brief: as §1

[16] = tested on: PXR:RXRa (NR concentration 270 nM, RXRa partner concentration 90 nM)
Method in brief: as §1

[17] = tested on: PXR homodimer (NR concentration 270 nM)
Method in brief: as §1

[18] = tested on: RARa:RXR (NR concentration 270 nM, RXRa partner concentration 90 nM)
Method in brief: as §1

[19] = tested on: RARa homodimer (NR concentration 270 nM)
Method in brief: as §1

[20] = tested on: RARb:RXRa (NR concentration 270 nM, RXRa partner concentration 90 nM)
Method in brief: as §1

Row | Sequence | PBM binding z-score [1] | PBM binding z-score [2] | PBM binding z-score [3] | PBM binding z-score [4] | PBM binding z-score [5] | PBM binding z-score [6] | PBM binding z-score [7] | PBM binding z-score [8] | PBM binding z-score [9] | PBM binding z-score [10] | PBM binding z-score [11] | PBM binding z-score [12] | PBM binding z-score [13] | PBM binding z-score [14] | PBM binding z-score [15] | PBM binding z-score [16] | PBM binding z-score [17] | PBM binding z-score [18] | PBM binding z-score [19] | PBM binding z-score [20]
1 | TCGAATAGGTTAGGGGCATTCAGAATGGCGTCGA | 0.35 | 0.807 | -0.0676 | 1.26 | 0.0688 | 1.49 | 0.443 | 2.13 | 2.93 | 2.56 | 1.9 | 0.68 | -0.275 | -0.57 | 0.452 | 0.695 | 0.0158 | 0.806 | 0.0673 | 1.5
2 | TCGAGTAGGTCACCAATGGGGCATTCAGCTTTCT | 3.29 | 3.16 | -0.128 | 2.79 | -0.57 | 4.45 | 5.85 | 5.14 | 2.8 | 4.74 | 5.54 | 6.57 | 0.462 | 0.45 | 1.71 | 2.42 | -0.543 | 3.13 | -0.919 | 3.84
3 | TCTGCTAGGTCATTTGGTCAGCTAACGAGCTGCC | 4.28 | 3.21 | 1.04 | 2.03 | 1.81 | 3.19 | 1.97 | 3.11 | 1.64 | 2.37 | 3.73 | 3.88 | 3.37 | 1.7 | 1.5 | 1.46 | -0.592 | 2.1 | -1.02 | 3.62
4 | AGTCAAAGTTCACTAGGTATCGTAAGATTCAGCT | 4.92 | 5.04 | 3.27 | 2.98 | 1.09 | 4.19 | 6.03 | 5.82 | 2.96 | 5.12 | 1.2 | 3.6 | 1.14 | 1.1 | 2.46 | 4.04 | 3.44 | 2.8 | 1.06 | 4.7
5 | ATCGAAAGGCCGAAGGTGAGTATACCCACCCGAA | -0.216 | -0.00303 | -0.202 | -0.349 | -0.732 | 0.657 | 1.25 | 1.31 | 0.275 | 0.738 | -0.869 | 0.122 | -0.0521 | -0.507 | -0.197 | -0.245 | -0.678 | 0.273 | -0.544 | 1.04
6 | CCTACTCGGCCATCAGGTCATTGATATCAACGTT | 2.3 | 1.76 | 2.13 | 2.26 | 1.01 | 2.16 | 1.06 | 1.62 | 0.262 | 1.02 | 2.58 | 2.67 | 0.141 | -0.00439 | 2.27 | 2.02 | 1.21 | 2.36 | 1.12 | 2.29
7 | TCTGCTAGGTCAGTTGGTCAACTAACGAGCTGCC | 0.974 | 0.627 | -0.58 | 0.38 | 0.371 | 1.63 | 1.12 | 2.14 | 1.02 | 1.81 | 2.83 | 3.32 | 0.661 | 0.786 | -0.104 | 0.269 | -0.861 | 0.622 | -0.954 | 3.27
8 | TCTATTAGTTGATTAGGGCAACCCAAACAGCGGA | 0.851 | 0.543 | 0.334 | 0.826 | 0.771 | 1.09 | 0.509 | 1.97 | 3.86 | 2.89 | 1.83 | 1.56 | 1.32 | 1.89 | 0.811 | 0.65 | 0.299 | 0.776 | 1.44 | 0.917
9 | CCTAGCAGGCCAATCCGGGTCACTCAAGGCTTGA | 2.13 | 1.84 | -0.396 | 1.47 | -0.923 | 2.78 | 0.787 | 1.02 | -0.565 | 0.469 | 2.27 | 2.8 | -1.26 | -0.765 | 0.726 | 2.79 | -0.246 | 2.23 | -0.442 | 1.63
10 | GCATACAGGTAATACAAGGTGAAAGTCCGATTGT | 0.599 | 2.17 | 0.595 | 0.711 | -0.363 | 1.3 | 0.859 | 0.843 | 0.676 | 0.712 | 0.771 | 1.43 | 0.568 | -0.128 | 0.379 | 0.708 | 0.62 | 1.48 | 0.481 | 0.594
11 | ATCGTAAGGTCGACGAGGTGAGTATACACCGTTT | 3.07 | 1.79 | -0.0992 | 1.66 | 0.155 | 3.03 | 1.36 | 1.25 | 0.685 | 0.918 | 0.226 | 1.61 | 0.856 | 0.0648 | 0.926 | 2.17 | 0.476 | 2.39 | 0.139 | 3.08
12 | ACTCGTTGGTCAGCTGAGGTCACACACAATTCGG | 3.88 | 3.44 | 2.55 | 3.61 | 0.51 | 3.65 | 1.26 | 1.84 | 0.425 | 1.25 | 0.747 | 2.05 | -0.129 | 0.631 | 3.13 | 5.42 | 1.8 | 4.47 | 1.77 | 3.58
13 | CCTTACGGGTCACTGACAGGTTCTAGCATTTGGA | 4.75 | 3.1 | 0.00693 | 2.9 | 0.128 | 4.77 | 3.89 | 4.02 | 1.11 | 2.83 | 3.31 | 3.38 | 0.541 | -0.487 | 1.98 | 2.71 | -0.239 | 3.46 | 0.459 | 3.63
14 | GCTGCTAGGTCAGGCTGGTCAGCTAACGGGTACG | 0.826 | 0.306 | -0.725 | -0.222 | -1.11 | 1.3 | 0.457 | 0.956 | -0.364 | -0.0747 | 3.75 | 2.35 | -1.05 | -1.02 | -0.17 | -0.0298 | -0.747 | 0.0805 | -0.715 | 3.35
15 | ATATGTAGGTTGCATCCGGGTCATTCAGGCTATG | 1.21 | 1.43 | 0.122 | 1.29 | -0.0904 | 2.76 | 1.97 | 1.68 | 0.362 | 1.36 | 4.33 | 3.93 | 1.47 | 0.927 | 0.466 | 2.76 | 1.85 | 2.73 | 0.0936 | 1.4
16 | TCTCGCAGGACACGAAGGTCAGAGCTTTCCAGAG | 1.36 | 1.16 | 0.275 | 1.43 | -0.948 | 1.92 | 0.556 | 1.75 | 1.75 | 1.74 | 1.49 | 0.67 | -1.01 | -1.42 | 0.787 | 1.44 | -0.0691 | 1.81 | -0.422 | 2.74
17 | AGAATGAGGTTCTACGTAGATCAGGGAAGAAAGT | -0.522 | -0.707 | -0.69 | -0.345 | -0.624 | -0.336 | 0.146 | -0.165 | -0.125 | -0.13 | 0.0808 | 0.054 | 0.621 | 0.606 | -0.411 | -0.126 | 0.193 | -0.0619 | -0.303 | -0.407
18 | ACTATTAGTTGGCTTAGGGCAACCGATACGACGC | 0.0688 | -0.0139 | 0.0233 | -0.136 | 0.573 | -0.171 | 0.739 | -0.00108 | 0.0765 | 0.0615 | 0.277 | 0.0103 | 0.854 | 1.29 | 0.354 | -0.139 | 0.29 | 0.151 | 0.786 | 0.506
